Assay [1] is described as follows: qHTS to identify inhibitors of the type 1 interferon - major histocompatibility complex class I in skeletal muscle: primary screen against the NCATS LOPAC collection (AID 1347405).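 Further: lytic HiBiT luminescence reporting HLA-B protein level.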 The essentials:
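CRISPR-engineered immortalized human myoblasts (C25cl48) with HiBiT fused to endogenous HLA-B*08:01, stimulated with 4 ng/ml IFN-beta. LOPAC compounds tested as a 7-point 1:4.3 titration (top 46 uM final), 24 h at 37 C; lytic HiBiT luminescence read.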
Background: Quantitative high-throughput screening tests each substance at several concentrations.

Assay [2] in a line: qHTS for inhibitors of adenylyl cyclases using a fission yeast platform: a pilot screen against the NCATS LOPAC library (AID 1347410). The gist of the method: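 Read-out: fbp1-GFP fluorescence by laser scanning cytometry (488 nm laser), a gain of signal when AC/cAMP-PKA signalling is inhibited. Strain CHP2027 expressing AC9, GNAS and PDE4D2; compounds at up to 57 µM; 18 h, 30C.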

Assay [3] in a line: Validation qHTS assay for inhibitors of Activation Induced Cytidine Deaminase (AID): UDG Counterscreen signal (AID 1347427). The essentials: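 Counterscreen read of UDG activity (2 U/mL, 4/3x) in the FRET deamination format with AID (1 uM, 4/3x), DJC20/DJC23 substrates (250 nM, 4x), 4 h at room temperature. NaOH stop, fluorescence at 560 ex/665 em.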
Assay [4] addresses Single-stranded DNA cytosine deaminase (Homo sapiens) (UniProt Q9GZX7). In words: Validation qHTS assay for inhibitors of Activation Induced Cytidine Deaminase (AID): AID signal (AID 1347429). Further: potency means the concentration at half of the fitted maximal effect. The essentials:
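FRET deamination assay: 1 uM AID (4/3x stock) with UDG, compound up to 114 uM, then 250 nM DJC20/DJC23 substrate (4x stock) for 4 hr at room temperature. NaOH added, 30 min; fluorescence read 540/590 nm.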

The nature of assay [5]: Primary qHTS for inhibitors of La Crosse Virus (LACV) - induced cell death in SH-SY5Y cells (AID 1508616).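 Further: top concentration of the series differs between compounds; higher means more rescue of cells from virus-induced death.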 The gist of the method: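 SH-SY5Y cells (6000/well) plated 24 h, then given compounds by pin transfer and LACV at 0.01 MOI for 6 days at 37C. Viability measured by ATPLite luminescence, normalized to infected DMSO and uninfected DMSO.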
For assay [6], the target named is Calcium and integrin-binding protein 1 (Homo sapiens) (UniProt Q99828). As to the kind of experiment: Validation qHTS for Identification of Calcium Integrin Binding protein 1 (CIB1) Competitor (AID 1508618). The gist of the method:
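Fluorescence polarization with 1 uM CIB1-GST and 100 nM FITC-alphaIIb peptide in HEPES pH 7.4, NaCl, 5 mM CaCl2, Tween20. Compounds at up to 114 uM final, preincubated with protein 15 min; read after 15 min more at RT.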

Assay [7] addresses Papain (Carica papaya) (UniProt P00784). In words: Primary qHTS assay for inhibitors of the protease papain (AID 1645873).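 Further: papain turnover of Z-FR-AMC read as the AMC fluorescence gain over 10 min.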 Further: potency means the concentration at half of the fitted maximal effect.
Assay [8] can be described thus: Primary qHTS for small molecule stabilizers of the endoplasmic reticulum resident proteome: Secreted ER Calcium Modulated Protein (SERCaMP) assay (AID 1508630). The essentials: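 GLuc-SERCaMP-expressing SH-SY5Y cells, pretreated 16 h with compound, are challenged with thapsigargin to empty ER calcium stores; after 4 h, coelenterazine is added directly to the medium and luminescence is imaged.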

The nature of assay [9]: Counterscreen qHTS for small molecule stabilizers of the endoplasmic reticulum resident proteome: GLuc-NoTag assay (AID 1508627). Further: potency means the concentration at half of the fitted maximal effect. The gist of the method:
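SH-SY5Y cells stably expressing constitutively secreted GLuc (no SERCaMP tag) were pre-incubated 5 h, treated with compound for 19 h, then 100 nM thapsigargin for 4 h at 37C; medium GLuc read by coelenterazine luminescence.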
(The purpose of a counterscreen is to sort out artefacts and off-target activity.)

Results filed as inconclusive are left out. Calls of active or inactive are those of the source. The call rests on the fitted dose curve; in most records, active means well fitted curve in the direction sought with a large enough effect; inconclusive means small, poorly fitted or top-dose-only effect, or another doubt; inactive means no such curve, though single readings can be large; an effect the other way counts as inactive or inconclusive.

Sequence of Single-stranded DNA cytosine deaminase (Homo sapiens) (Q9GZX7 whole entry, looked up): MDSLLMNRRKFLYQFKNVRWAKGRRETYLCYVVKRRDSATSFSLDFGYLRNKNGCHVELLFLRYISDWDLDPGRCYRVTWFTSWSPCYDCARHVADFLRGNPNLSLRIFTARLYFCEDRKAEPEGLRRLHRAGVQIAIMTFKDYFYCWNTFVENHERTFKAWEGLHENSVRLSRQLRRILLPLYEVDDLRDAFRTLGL
Sequence of Calcium and integrin-binding protein 1 (Homo sapiens) (Q99828 whole entry, looked up): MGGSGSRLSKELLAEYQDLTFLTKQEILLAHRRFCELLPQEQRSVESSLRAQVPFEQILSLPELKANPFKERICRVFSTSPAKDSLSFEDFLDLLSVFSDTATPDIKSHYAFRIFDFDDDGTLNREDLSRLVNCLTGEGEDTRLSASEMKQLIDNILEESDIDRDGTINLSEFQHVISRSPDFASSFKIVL
Sequence of Papain (Carica papaya) (P00784 whole entry, looked up): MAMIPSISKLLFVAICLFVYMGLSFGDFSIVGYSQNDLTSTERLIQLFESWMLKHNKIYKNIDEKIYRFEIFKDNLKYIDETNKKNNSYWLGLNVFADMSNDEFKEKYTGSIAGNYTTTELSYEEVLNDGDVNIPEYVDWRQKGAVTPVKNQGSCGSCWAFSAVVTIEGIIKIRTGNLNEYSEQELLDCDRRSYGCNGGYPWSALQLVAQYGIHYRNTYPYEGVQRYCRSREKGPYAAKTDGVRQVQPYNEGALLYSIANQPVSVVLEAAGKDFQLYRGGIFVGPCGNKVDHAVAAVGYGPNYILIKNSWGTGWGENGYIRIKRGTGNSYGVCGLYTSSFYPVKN

Take `COC(=O)C(C)(N)Cc1ccc(O)cc1` (centres undefined): the Potency result in assay [1], in [3], in assay [4], in assay [5], in assay [6] and in assay [7] was “inactive” throughout. Moreover, the result in assay [2] was inactive.

With `C[C@H](NC(=O)/C(C#N)=C/c1ccc(O)c(O)c1)c1ccccc1`, the Potency result in assay [1], in [3], in assay [4], in assay [5], in assay [6] and in assay [7] was “inactive” each time. Also, the call in [2] was inactive.

With `O=c1[nH]c(=O)c2nc3ccccc3nc2[nH]1`, the Potency result in assay [1], in [3], in [4], in assay [5], in [8] and in assay [7] was “inactive” throughout. In [2], the call was inactive.

Consider `CC[C@H](NC(=O)c1c(C)c(-c2ccccc2)nc2ccccc12)c1ccccc1`, for which the Potency result in assay [1], in assay [3], in assay [4], in assay [5], in assay [6] and in assay [7] was “inactive” in each case. Also, in [2], the compound was classed as inactive.

As for `c1ccc(C(NCCNC(c2ccccc2)c2ccccc2)c2ccccc2)cc1`, the Potency result in [1], in [3], in [4], in assay [5], in assay [6] and in [7] was “inactive” throughout. Further, the call in assay [2] was inactive.

As to `N=C(N)c1ccccc1`, the Potency entry in assay [1], in [3], in assay [4], in [5], in assay [6] and in assay [7] was “inactive” each time. Also, the compound was called inactive in assay [2].

Turning to `CCCCCCC/C=C\CCCCCCCCC(=O)O`, the Potency result in assay [1], in assay [3], in [5] and in [8] was “inactive” in each case. The compound was classed as inactive in [2]. Also, the Potency in assay [4] is 70.8 µM (active).

Turning to `CO/N=C(\C(=O)N[C@@H]1C(=O)N2C(C(=O)O)=C(CSc3nc(=O)c(O)nn3C)CSC12)c1csc(N)n1` (some centres undefined), the Potency entry in assay [1], in [3], in assay [4], in assay [5] and in assay [8] was “inactive” each time. In addition, the compound was called inactive in assay [2].

`N[C@H](C(=O)O)[C@H]1C[C@@H]1C(=O)O`: the Potency result in assay [1], in assay [3], in assay [4], in assay [5], in assay [8] and in [7] was “inactive” in each case. The compound was called inactive in [2].

With `NCCCCN`, the Potency result in assay [1], in assay [3], in assay [4], in [5], in assay [6] and in assay [7] was “inactive” in each case. The result in [2] was inactive.

Take `O=c1onc2cnc3ccccc3n12`: the Potency result in [1], in assay [3], in assay [4], in [5] and in [8] was “inactive” each time. In addition, the result in [2] was inactive.

For `NC(=O)CC[C@H](N)C(=O)O`, the Potency entry in [1], in [3], in assay [4], in [5], in [6] and in assay [7] was “inactive” in each case. Besides, the call in assay [2] was inactive.

`NC1(C(=O)O)CC1`: the Potency result in [1], in assay [3], in assay [4], in assay [5], in assay [6] and in assay [7] was “inactive” each time. Further, the compound was classed as inactive in assay [2].

In the case of `Nc1ccc(N2C(=O)c3ccccc3C2=O)c(Cl)c1`, the Potency result in assay [1], in assay [3], in [4], in [5], in [6] and in assay [7] was “inactive” throughout. The call in [2] was inactive.

For `Cc1cccc(C2CN(C)CCc3c2cc(O)c(O)c3Cl)c1` (centres undefined), the Potency entry in assay [1], in assay [3], in [4], in assay [5], in assay [6] and in [7] was “inactive” in each case. Further, in assay [2], the outcome was inactive.

As for `COc1cc2c(CCNC(C)=O)c[nH]c2cc1O`, the Potency result in assay [1], in assay [3], in assay [4], in assay [5], in [6] and in [7] was “inactive” each time. Also, the result in assay [2] was inactive.

In the case of `N[C@H](C(=O)O)[C@H](Cc1ccccc1)C(=O)O`, the Potency result in assay [1], in assay [3], in [4], in assay [5], in assay [6] and in assay [7] was “inactive” each time. In addition, the compound was called inactive in assay [2].

In the case of `CCOC(=O)C12CC1/C(=N/O)c1ccccc1O2` (centres undefined), the Potency result in assay [1], in assay [3], in assay [4], in [5], in assay [6] and in assay [7] was “inactive” in each case. For the same compound, the result in assay [2] was inactive.

In the case of `Nc1nc2c(nc(Br)n2C2OC3COP(=O)(O)O[C@@H]3C2O)c(=O)[nH]1` (some centres undefined), the Potency entry in [1], in [3], in [4], in assay [5], in assay [6] and in [7] was “inactive” in each case. For the same compound, in [2], the compound was classed as inactive.

`CC(=O)[C@H]1CCC2C3CC=C4C[C@@H](OS(=O)(=O)O)CC[C@]4(C)C3CC[C@@]21C` (some centres undefined): the Potency entry in [1], in [3], in [4], in assay [5] and in assay [8] was “inactive” in each case. The call in assay [2] was inactive. In addition, in assay [7], the Potency was 28.2 µM (active).

As for `CCCCCCN(CCCCCC)C(=O)Cc1c(-c2ccc(F)cc2)[nH]c2ccccc12`, the Potency result in [1], in assay [3], in assay [4], in [5] and in assay [8] was “inactive” in each case. Besides, the compound was classed as inactive in assay [2].

With `CC1C(=O)N(C)C(=O)c2nc[nH]c21` (centres undefined), the Potency entry in assay [1], in assay [3], in assay [4], in [5], in assay [6] and in assay [7] was “inactive” in each case. Further, the call in assay [2] was inactive.

With `CC(=O)O[C@H]1Cc2ccccc2N(C(N)=O)c2ccccc21`, the Potency result in assay [1], in [3], in [4], in assay [5], in assay [6] and in assay [7] was “inactive” throughout. Moreover, in assay [2], the result was inactive.

Take `N#C/C(=C\c1ccc(O)c(O)c1)C(=O)NCCCNC(=O)/C(C#N)=C/c1ccc(O)c(O)c1`: the Potency result in [1], in assay [3], in assay [4] and in [5] was “inactive” in each case. Moreover, the result in assay [2] was inactive. The Potency was 20 µM (active) in assay [9] and 22.4 µM (active) in assay [7].

For `CCCCCCCCCC(=O)NC(CN1CCOCC1)[C@H](O)c1ccccc1` (some centres undefined), the Potency entry in assay [1], in [3], in assay [4], in [5], in assay [6] and in assay [7] was “inactive” each time. For the same compound, the compound was classed as inactive in assay [2].

For `CC(=O)O[C@H]1CC2(C)[C@@H](C[C@@H](O)[C@H]3[C@@]4(C)CC[C@@H](O)[C@@H](C)[C@@H]4CC[C@@]32C)C1=C(CCC=C(C)C)C(=O)O` (some centres undefined), the Potency result in assay [1], in assay [3], in assay [4], in [5], in assay [6] and in assay [7] was “inactive” each time. The result in [2] was inactive.

Turning to `N=C(N)c1ccc(N)cc1`, the Potency result in [1], in assay [3], in [4], in assay [5], in [6] and in assay [7] was “inactive” in each case. Besides, the outcome in [2] was inactive.

For `Fc1ccc(CN(C2=NCCN2)c2c(Cl)cccc2Cl)cc1`, the Potency result in [1], in [3], in assay [4], in assay [5], in assay [6] and in assay [7] was “inactive” each time. Moreover, the result in [2] was inactive.

Turning to `C#CC(N)CCC(=O)O` (centres undefined), the Potency result in [1], in assay [3], in assay [4], in assay [5], in assay [6] and in [7] was “inactive” each time. Moreover, the outcome in assay [2] was inactive.

In the case of `Cc1ccc([N+](=O)[O-])cc1S(=O)(=O)N(C)C`, the Potency result in [1], in assay [3], in [4], in assay [5], in [8] and in assay [7] was “inactive” each time. Also, the result in [2] was inactive.

Turning to `OC[C@H]1O[C@H](n2cnc3c(N[C@H]4CCC[C@@H]4O)ncnc32)[C@H](O)[C@@H]1O`, the Potency entry in [1], in assay [3], in [4], in [5], in [6] and in [7] was “inactive” in each case. Moreover, the call in assay [2] was inactive.

As to `NC1(C(=O)O)CCc2cc(C(=O)O)ccc21` (centres undefined), the Potency entry in [1], in assay [3], in [4], in assay [5], in [8] and in assay [7] was “inactive” throughout. Further, the compound was classed as inactive in assay [2].

Consider `C[C@]12C=CC(=O)C=C1CC[C@@H]1C2=CC[C@]2(C)[C@@H](C(=O)CN3CCN(c4cc(N5CCCC5)nc(N5CCCC5)n4)CC3)CC[C@@H]12`, for which the Potency result in [1], in assay [3], in [4], in assay [5] and in [9] was “inactive” throughout. In addition, in assay [2], the compound was classed as inactive.

For the compound `O=C(O)C1=CCCNC1`, the Potency entry in assay [1], in assay [3], in assay [4], in assay [5], in [8] and in [7] was “inactive” throughout. For the same compound, the result in assay [2] was inactive.

For the compound `CN1Cc2sccc2C(c2ccc(O)c(O)c2)C1` (centres undefined), the Potency result in [1], in assay [3], in [4], in [5] and in [7] was “inactive” each time. In addition, the compound was called inactive in [2].

(Values after PubChem BioAssay (NCATS).)
